Several values for one entry are separate records, joined by “and”; a condition that tells them apart may be missing. Identical values can stand only once. The whole screen tested about 5,500 compounds, of which about 2,000 (36%) were called active. About 18% were inconclusive and are not listed. Cut-off read from the data, not from the text of the source: active = normalized growth mostly below about 0.91 (no sharp cut-off); inconclusive = no clear call, values can overlap the other calls; inactive = mostly above about 0.92. The list shows a part of the results.
Experiment: chemical genetic growth profiling, strain panel (AID 1159580);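 note: tested at 20 µM; growth read once vehicle control cultures reached saturation at 30 °C; 1 = growth at the plate median or of vehicle wells; lower values mean less growth of the strain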
Details: S. cerevisiae deletion strains, growth OD

Measured: normalized growth

C[C@@H]1C(=O)O[C@H]2[C@H]1CC[C@@]1(C)C=CC(=O)[C@@]3(C)O[C@@]213
inactive: locus YAL013W, strain DEP1, active compounds read low 1 | locus YAL021C, strain ccr4, active compounds read low 1.01 | locus YAL026C, strain drs2, active compounds read low 1.02 | locus YAL030W, strain snc1, active compounds read low 1.01 | locus YBL061C, strain skt5, active compounds read low 1.01 | locus YBR009C, strain hhf1, active compounds read low 1.01 | locus YBR021W, strain FUR4, active compounds read low 1 | locus YBR023C, strain chs3, active compounds read low 1.02 | locus YBR171W, strain sec66, active compounds read low 1.02 | locus YBR229C, strain ROT2, active compounds read low 1.01 | locus YBR231C, strain swc5, active compounds read low 1.02 | locus YBR279W, strain paf1, active compounds read low 1.01 | locus YCL011C, strain gbp2, active compounds read low 1.01 | locus YCL016C, strain dcc1, active compounds read low 1 | locus YCL029C, strain bik1, active compounds read low 1.04 | locus YCL069W, strain vba3, active compounds read low 1.03 | locus YCR088W, strain abp1, active compounds read low 1.01 | locus YDL005C, strain med2, active compounds read low 1.02 | locus YDL035C, strain GPR1, active compounds read low 1.02 | locus YDL040C, strain nat1, active compounds read low 1 | locus YDL074C, strain BRE1, active compounds read low 1.02 | locus YDL101C, strain DUN1, active compounds read low 1.01 | locus YDL134C, strain PPH21, active compounds read low 0.993 | locus YDL185W, strain tfp1, active compounds read low 0.986 | locus YDL192W, strain arf1, active compounds read low 1.01 | locus YDR001C, strain nth1, active compounds read low 1.01 | locus YDR069C, strain doa4, active compounds read low 1.03 | locus YDR101C, strain arx1, active compounds read low 1.01 | locus YDR137W, strain rgp1, active compounds read low 0.982 | locus YDR150W, strain NUM1, active compounds read low 1.01 | locus YDR159W, strain sac3, active compounds read low 1.06 | locus YDR162C, strain NBP2, active compounds read low 1.02 | locus YDR195W, strain ref2 1.01 | locus YDR297W, strain sur2, active compounds read low 1 | locus YDR318W, strain mcm21, active compounds read low 1.02 | locus YDR334W, strain swr1, active compounds read low 1.02 | locus YDR335W, strain msn5, active compounds read low 1.01 | locus YDR388W, active compounds read low 1.01 | locus YDR392W, strain spt3, active compounds read low 0.996 | locus YDR502C, strain sam2, active compounds read low 1.02 | locus YEL003W, strain gim4, active compounds read low 1.01 | locus YEL037C, strain rad23, active compounds read low 1.02 | locus YEL061C, strain CIN8 (second series), active compounds read low 1.01 | locus YEL061C, strain CIN8, active compounds read low 1.01 | locus YER015W, strain faa2, active compounds read low 1.02 | locus YER016W, strain bim1, active compounds read low 1.01 | locus YER110C, active compounds read low 1.01 | locus YER111C, strain swi4, active compounds read low 1.02 | locus YER155C, strain BEM2 (second series), active compounds read low 1.03 | locus YER155C, strain BEM2, active compounds read low 0.996 | locus YER167W, strain BCK2, active compounds read low 1.02 | locus YFR010W, strain ubp6, active compounds read low 1.06 | locus YGL078C, strain dbp3, active compounds read low 1.03 | locus YGL086W, strain mad1, active compounds read low 1.02 | locus YGL167C, strain pmr1, active compounds read low 1.02 | locus YGL173C, strain kem1, active compounds read low 1.02 | locus YGL227W, strain vid30, active compounds read low 1.02 | locus YGL240W, strain doc1, active compounds read low 1.01 | locus YGL248W, strain PDE1, active compounds read low 1.02 | locus YGL253W, strain hxk2, active compounds read low 1.05 | locus YGR078C, strain PAC10, active compounds read low 1.02 | locus YGR135W, strain pre9, active compounds read low 1.03 | locus YGR229C, strain SMI1, active compounds read low 1.02 | locus YGR252W, strain gcn5, active compounds read low 1.06 | locus YHR013C, strain ard1, active compounds read low 0.995 | locus YHR027C, strain rpn1, active compounds read low 1.02 | locus YHR030C, strain SLT2, active compounds read low 1.01 and 1.04 | locus YHR079C, strain IRE1 (second series), active compounds read low 1.02 | locus YHR079C, strain IRE1, active compounds read low 1.04 | locus YHR094C, strain hxt1, active compounds read low 1 | locus YHR129C, strain ARP1, active compounds read low 1.01 | locus YHR142W, strain chs7, active compounds read low 1.02 | locus YHR200W, strain rpn10, active compounds read low 1.02 | locus YIL066C, strain RNR3, active compounds read low 1.02 | locus YIL073C, strain SPO22, active compounds read low 1.05 | locus YIL125W, strain kgd1, active compounds read low 1.03 | locus YIR030C, strain dcg1, active compounds read low 1.02 | locus YJL092W, strain hpr5, active compounds read low 1.02 | locus YJL095W, strain BCK1 (second series), active compounds read low 1.01 | locus YJL095W, strain BCK1, active compounds read low 1.03 | locus YJL115W, strain asf1, active compounds read low 1.02 | locus YJL129C, strain trk1, active compounds read low 1.04 | locus YJL134W, strain LCB3, active compounds read low 1 | locus YJL154C, strain vps35, active compounds read low 1.01 | locus YJL164C, strain tpk1, active compounds read low 1.01 | locus YJL166W, strain qcr8, active compounds read low 1.01 | locus YJL168C, strain set2, active compounds read low 1.01 | locus YJL187C, strain SWE1 (second series), active compounds read low 1.04 | locus YJR043C, strain POL32, active compounds read low 1.02 | locus YJR066W, strain TOR1, active compounds read low 0.959 | locus YJR075W, strain HOC1, active compounds read low 1.02
